The results in this text go back to the supplement of paper PMC10498489.

About 330 (14%) of roughly 2,300 compounds showed activity.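 Rule for the calls: active = median modified Z-score above 1.96; inactive = 1.96 or below.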 Only a sample is shown.

This assay has as its system HepG2 Srxn1-GFP reporter cells (+30 nM CDDO-Me). Kind of assay: Srxn1-GFP intensity median modified Z-score relative to plate median; higher = stronger NRF2 / oxidative stress reporter activation, active = hit call of the paper. The note with it: 10 µM; exposure time: 24h. A digest of the protocol:
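In 96-well plates holding 20,000 HepG2 Srxn1-GFP BAC reporter cells per well, compound at 10 μM and an NRF2 activator at 30 nM were added together for 24 h, with DMSO at ≤0.1%, across three replicate plates. After fixation in formaldehyde and Hoechst staining, confocal images were analysed cell by cell for cytoplasmic GFP, and images containing under 100 cells were excluded. Values are replicate medians of the per-plate modified Z-score of GFP intensity, scaled by 1.4826 × median absolute deviation.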
As to `N=c1[nH]c(=NC2CC2)c2ncn(C3C=C[C@@H](CO)C3)c2[nH]1` (some centres undefined) [euspeclibcmpd479], the “Srxn1-GFP intensity median modified Z-score” value is -0.254 (inactive).

On to `COc1ccc2c(c1)c(CC(=O)Nc1nccs1)c(C)n2C(=O)c1ccc(Cl)cc1`, for which the “Srxn1-GFP intensity median modified Z-score” value is 1.66 (inactive). Turning to `CC1(C)C(=O)C=C[C@@]2(C)C1CC(=O)[C@]1(C)C2CC[C@@]2(C)[C@H](c3ccoc3)OC(=O)C3O[C@]321` (some centres undefined) [euspeclibcmpd1588], the “Srxn1-GFP intensity median modified Z-score” value was 13 (active).

On to `COc1ccc(/C=C/C(=O)O)cc1OC` [euspeclibcmpd2368], for which the “Srxn1-GFP intensity median modified Z-score” value was -0.475 (inactive).

Regarding `CN1C(CC(=O)c2ccccc2)CCCC1CC(O)c1ccccc1` (centres undefined) [euspeclibcmpd1050], the “Srxn1-GFP intensity median modified Z-score” value is -0.349 (inactive). In the case of `CC(O)CN1CCN(CC(=O)O)CCN(CC(=O)O)CCN(CC(=O)O)CC1` (centres undefined) [euspeclibcmpd2179], the “Srxn1-GFP intensity median modified Z-score” value was -0.14 (inactive). In the case of `CCC(C)C(=N)C1NC(C(=O)NC(CC(C)C)C(=O)NC(CCC(=O)O)C(=O)NC(C(=O)NCCCCC2NC(=O)C(CC(N)=O)NC(=O)C(CC(=O)O)NC(=O)C(Cc3c[nH]cn3)NC(=O)C(Cc3ccccc3)NC(=O)C(C(C)CC)NC(=O)C(CCCN)NC2=O)C(C)CC)CS1` (stereo not drawn) [euspeclibcmpd30], the “Srxn1-GFP intensity median modified Z-score” value is -0.458 (inactive). Consider `Cc1cccc(N(C)C(=S)Oc2ccc3ccccc3c2)c1` [euspeclibcmpd299], for which the “Srxn1-GFP intensity median modified Z-score” value is 8.23 (active). Take `OCCN=CCNc1ccc(NCCNCCO)c2c(O)c3c(O)ccc(O)c3c(O)c12` [euspeclibcmpd568]: the “Srxn1-GFP intensity median modified Z-score” value was -1.55 (inactive).

With `COc1ccc(-c2coc3cc(O)ccc3c2=O)c(OC)c1` [euspeclibcmpd1838], the “Srxn1-GFP intensity median modified Z-score” value is 1.83 (inactive). For `Oc1c(Cl)cc(Cl)c2cccnc12` [euspeclibcmpd537], the “Srxn1-GFP intensity median modified Z-score” value is 2.82 (active). On to `CC(=O)O[C@H]1CC[C@@]2(C)C(C[C@@H](OC(C)=O)[C@]3(C)C2CC[C@@]2(C)[C@H](c4ccoc4)OC(=O)C4O[C@]423)C1(C)C` (some centres undefined) [euspeclibcmpd2319], for which the “Srxn1-GFP intensity median modified Z-score” value was 5.12 (active).

With `Cc1nc2sccn2c(=O)c1CCN1CCC(=C(c2ccc(F)cc2)c2ccc(F)cc2)CC1` [euspeclibcmpd532], the “Srxn1-GFP intensity median modified Z-score” value is 7.86 (active).

As for `CCCCNC(=O)NS(=O)(=O)c1ccc(OC)cc1`, the “Srxn1-GFP intensity median modified Z-score” value is 1.61 (inactive). Consider `N#C/C(=C\c1ccc(SC(F)(F)F)cc1)c1nnc2n1CCCCC2`, for which the “Srxn1-GFP intensity median modified Z-score” value was 2.21 (active).

Turning to `NC(=O)C1CCCN(Cc2cccc(CNc3ncc(F)cn3)c2)C1` (centres undefined), the “Srxn1-GFP intensity median modified Z-score” value was 1.1 (inactive).

For `CCOc1cccc(C(=O)c2ccc(O)c(O)c2O)c1` [euspeclibcmpd1514], the “Srxn1-GFP intensity median modified Z-score” value was -0.219 (inactive). `O=C(O)C1=C(CCO)O[C@@H]2CC(=O)N12` [euspeclibcmpd2294]: the “Srxn1-GFP intensity median modified Z-score” value is 0.746 (inactive). Consider `O=C1[O][Bi]([OH])[O]c2ccccc21` [euspeclibcmpd2458], for which the “Srxn1-GFP intensity median modified Z-score” value was 0.155 (inactive).
